A selection: hits, their analogues and other compounds. The true share with any hit is near 10%.
NIH3T3 tox – cytotoxic compounds in NIH 3T3 cells. AID 1345082. Potency, µM (top dose mostly 96.7 µM), for inactives: at the highest dose activity change, negative = cytotoxicity, most hits filed as inhibitors. NIH 3T3 viability, CellTiter-Glo ATP luminescence, 48-72 h. hit rate 4.3% among 94,000; also: % is scaled to controls: 0 for no effect and ±100 for the full control effect; nearly all actives have a fitted effect of over 55% in size
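Cytotoxicity is measured as loss of cellular ATP: NIH 3T3 cells (400/well) are exposed to compound for 48 or 72 hr at 37 °C, then CellTiter-Glo luminescence is imaged after 10 min at room temperature.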
HEK cytotox – cytotoxic compounds in HEK 293 cells; HEK 293 viability, ATP luminescence (CellTiter-Glo), 48-72 h; Potency, µM (titrated, usually from 115 µM), without a hit: top-dose activity change, negative = cytotoxicity, usual class: inhibitors; hit rate 6.6% among 94,000; AID 1345083; also: % is scaled to controls: 0 for no effect and ±100 for the full control effect; nearly all actives have a fitted effect of over 60% in size
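Cytotoxicity was scored by loss of ATP-coupled luminescence (CellTiter-Glo) in HEK 293 cells. Compound treatment ran 48 or 72 hr at 37 degree Celsius, 5% CO2, 95% humidity.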
FLuc inh-1 – blocks purified firefly luciferase enzyme activity | P08659 | purified P. pyralis luciferase, luminescence, biochemical | Potency, µM (doses to about 115 µM), usual class: inhibitors | hit rate 2.5% among 76,000; also: % is scaled to controls: 0 for no effect and ±100 for the full control effect; nearly all actives have a fitted effect of over 65% in size
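Luminescence read by CCD imaging after purified firefly luciferase (10nM final) was added to substrate buffer holding 10uM D-luciferin and 10uM ATP, pH 7.5, pre-dosed with compound.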
GPT2 inhibitor – blocks human glutamate pyruvate transaminase 2; hit rate 0.25% among 100,000; Recombinant GPT2, coupled pyruvate oxidase/HRP Amplex Red fluorescence; Potency, µM (top dose mostly 57.7 µM), for the others: at the highest dose activity change, negative = inhibition, usual class: inhibitors; Q8TD30; AID 1671188; also: % is scaled to controls: 0 for no effect and ±100 for the full control effect; nearly all actives have a fitted effect of over 60% in size
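Fluorescence of coupled pyruvate oxidase/HRP/Amplex Red system (50uM Amplex, 30 min, dark) reports pyruvate formed by GPT2. Enzyme reaction: 10ng/uL GPT2, 2mM L-alanine, 250uM a-KG, 30 min room temperature, pH 7.5; 50uM AOA control.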
hNpr1 antagonist – human Npr1 receptor antagonism | P16066 | HEK293 hNpr1 GloSensor cGMP, ANP-stimulated luminescence | Potency, µM (top dose mostly 46.3 µM), for the others: top-dose activity change, negative = inhibition, usual class: inhibitors | hit rate 1.6% among 76,000; calls by dose curve; also: % is scaled to controls: 0 for no effect and ±100 for the full control effect; nearly all actives have a fitted effect of over 60% in size
Target sequence (P16066 whole entry, looked up): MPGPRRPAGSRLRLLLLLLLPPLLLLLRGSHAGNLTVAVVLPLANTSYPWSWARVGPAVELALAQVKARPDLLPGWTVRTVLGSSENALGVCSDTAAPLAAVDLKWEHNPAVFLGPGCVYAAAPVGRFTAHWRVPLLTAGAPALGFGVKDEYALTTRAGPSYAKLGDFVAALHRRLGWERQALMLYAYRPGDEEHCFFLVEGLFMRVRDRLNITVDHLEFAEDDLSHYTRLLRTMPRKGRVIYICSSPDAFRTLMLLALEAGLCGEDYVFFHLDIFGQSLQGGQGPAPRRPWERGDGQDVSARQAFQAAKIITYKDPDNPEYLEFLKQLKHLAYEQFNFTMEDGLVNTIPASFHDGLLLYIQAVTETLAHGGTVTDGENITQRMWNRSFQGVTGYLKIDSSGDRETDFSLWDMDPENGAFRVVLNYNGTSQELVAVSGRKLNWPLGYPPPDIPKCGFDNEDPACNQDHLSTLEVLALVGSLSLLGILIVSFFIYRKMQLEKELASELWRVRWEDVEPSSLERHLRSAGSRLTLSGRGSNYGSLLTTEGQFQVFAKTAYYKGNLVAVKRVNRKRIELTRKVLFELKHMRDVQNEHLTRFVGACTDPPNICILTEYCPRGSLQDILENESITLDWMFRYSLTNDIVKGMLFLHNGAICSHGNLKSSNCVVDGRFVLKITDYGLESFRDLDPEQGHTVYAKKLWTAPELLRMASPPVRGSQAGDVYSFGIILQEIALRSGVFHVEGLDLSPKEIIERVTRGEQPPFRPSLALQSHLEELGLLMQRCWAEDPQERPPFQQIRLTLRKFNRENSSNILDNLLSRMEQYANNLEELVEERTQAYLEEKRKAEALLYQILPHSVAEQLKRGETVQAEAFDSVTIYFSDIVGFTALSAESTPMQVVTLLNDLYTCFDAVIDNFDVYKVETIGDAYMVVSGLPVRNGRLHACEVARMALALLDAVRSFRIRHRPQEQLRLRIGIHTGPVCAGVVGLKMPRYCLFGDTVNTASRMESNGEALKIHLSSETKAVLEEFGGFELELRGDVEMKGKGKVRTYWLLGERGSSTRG
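Compound pre-incubated 30 min at room temperature on GloSensor-loaded HEK293 cells stably carrying hNpr1 and the pGS-40F cGMP biosensor. Stimulation uses hNppA at 0.1 nM final; luminescence is taken at baseline and 20 min post-agonist.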
FLuc SDR no ATP – stabilizes firefly luciferase without ATP | hit rate 7.8% among 1,300 | Purified FLuc-C-HiBiT, Nano-Glo HiBiT luminescence, no ATP | Potency, µM (top dose mostly 32.7 µM), for inactives: top-dose activation (signal gain), actives largely listed as activators | shares compounds with FLuc inh-1 | AID 1963318; also: nearly all actives have a fitted effect of over 55% in size
FLuc SDR ATP – stabilizes firefly luciferase with ATP present; Potency, µM (doses to about 32.7 µM), without a hit: at the highest dose activation (gain of signal), hits mostly activators; purified FLuc-C-HiBiT + ATP, HiBiT complementation luminescence; hit rate 8.7% among 1,300; shares compounds with FLuc inh-1;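 also: signal reports ligand binding via conformational change of the enzyme rather than luciferase catalysis; % of control where 0% means no effect; nearly all actives have a fitted effect of over 55% in size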
FLuc inh-2 – blocks firefly luciferase enzymatic activity; shares compounds with FLuc inh-1; purified FLuc-C-HiBiT enzyme, luciferin luminescence; Potency, µM (titrated, usually from 32.7 µM), without a hit: at the highest dose activity change, negative = inhibition, actives largely listed as inhibitors; hit rate 42% among 1,300; also: % is scaled to controls: 0 for no effect and ±100 for the full control effect; nearly all actives have a fitted effect of over 70% in size
An asterisk follows results filed as active; [ ] = dose if it differs, or a comment. Unless noted, calls follow the shape of the dose curve; as a rule, active = well fitted curve in the direction sought with a large enough effect; inconclusive = small, poorly fitted or top-dose-only effect, or another doubt; inactive = no such curve, though single readings can be large; an effect the other way counts as inactive or inconclusive. Potency is read from the fitted curve at half-maximal effect.

Cc1ccccc1-c1noc(-c2ccc(N3CCCC3)c([N+](=O)[O-])c2)n1 was read as FLuc SDR no ATP 22.3%, FLuc SDR ATP inconclusive and FLuc inh-2 inconclusive.
`COC(=O)CCC(=O)OC[C@]1(C)CCC[C@@]2(C)C3CC[C@]4(C)C=CC3(CCC12)C4` (stereo not given in full) gave GPT2 inhibitor inactive.
CC(C)NC(=O)c1cnc2c(c1)N(C(=O)Cc1cccc(C(F)(F)F)c1)CCC2 was read as NIH3T3 tox inconclusive, HEK cytotox -16.2%[172 µM], FLuc inh-1 inactive, GPT2 inhibitor -27.9%[88.5 µM] and hNpr1 antagonist 2.1%[70.6 µM].
CS(=O)(=O)c1ccc(CN2CCOC[C@H]2c2ncc(-c3ccc(Cl)cc3)[nH]2)cc1 was read as NIH3T3 tox inconclusive, HEK cytotox -29.7%[172 µM], FLuc inh-1 inactive, GPT2 inhibitor inactive and hNpr1 antagonist -10.0%[70.6 µM].
`Cc1ccc(NC(=O)c2ccc3c(c2)N(C)C2CCCCN2C3=O)cc1Cl` (stereo not given) gave NIH3T3 tox -18.3%, HEK cytotox inconclusive, FLuc inh-1 inconclusive, GPT2 inhibitor -2.4% and hNpr1 antagonist -8.1%.
For COC1CCN(c2cc(-c3ccccc3)nc3c(C)noc23)CC1 the results were NIH3T3 tox inconclusive, HEK cytotox inconclusive, FLuc inh-1 inactive, GPT2 inhibitor 2.4%[88.5 µM] and hNpr1 antagonist 1.9%[70.6 µM].
For CC(C)(C)C(=O)N1CCC2(CC1)Cc1ccccc1NC2=O the results were NIH3T3 tox -25.4%[138 µM], HEK cytotox inconclusive, FLuc inh-1 inactive, GPT2 inhibitor inactive and hNpr1 antagonist 31.4%[70.6 µM].
For Cc1nc(N2CCC(NC(=O)c3ccccn3)CC2)cc(C(F)(F)F)n1 the results were NIH3T3 tox inconclusive, HEK cytotox inconclusive, FLuc inh-1 inactive, GPT2 inhibitor 4.8% and hNpr1 antagonist inconclusive.
O=C(Nc1ccccc1)C1CCN(C(=O)c2ncn3c2COC(c2ccccc2)C3)CC1 (stereo not given) was read as NIH3T3 tox inactive, HEK cytotox -29.7%, FLuc inh-1 2µM*, GPT2 inhibitor inactive, hNpr1 antagonist inconclusive, FLuc SDR no ATP 15.5%, FLuc SDR ATP 1.57µM* and FLuc inh-2 1.57µM*.
For Cc1cc(C(=O)N2C[C@@H](CO)[C@H](c3ccncc3)C2)c(C)o1 the results were NIH3T3 tox -11.0%, HEK cytotox inactive, FLuc inh-1 inactive, GPT2 inhibitor inactive and hNpr1 antagonist 0.3%.
Screening O=C(CCc1c[nH]c2ccccc12)N1CCC(Cc2nc(-c3ccncc3)n[nH]2)CC1 returned NIH3T3 tox inconclusive, HEK cytotox -28.6% and GPT2 inhibitor inactive.
CCCc1noc(-c2nc(-c3ccccc3F)no2)n1 was read as NIH3T3 tox -11.9%, HEK cytotox -19.4%, FLuc inh-1 5.62µM*, GPT2 inhibitor inactive, hNpr1 antagonist inconclusive, FLuc SDR no ATP 14.3%, FLuc SDR ATP 19.9% and FLuc inh-2 inconclusive.
`CCCn1ncc(-c2nc(-c3ccncc3)no2)c1C` gave NIH3T3 tox inconclusive, HEK cytotox 35.5µM*, FLuc inh-1 2.51µM*, GPT2 inhibitor -7.4%, hNpr1 antagonist inconclusive, FLuc SDR no ATP inconclusive, FLuc SDR ATP inconclusive and FLuc inh-2 8.81µM*.
Cc1cc(C)cc(NC(=O)C2CCN(C(=O)c3ncn4c3COC(c3ccccc3)C4)CC2)c1 (stereo not given) was read as NIH3T3 tox inactive, HEK cytotox 6.3%, FLuc inh-1 8.91µM*, GPT2 inhibitor 4.3%, hNpr1 antagonist -3.3%, FLuc SDR no ATP 15.6%, FLuc SDR ATP inconclusive and FLuc inh-2 3.13µM*.
`COc1ccc(CN2CC(O)CN(C(=O)c3ccccc3OC)CC2=O)cc1` (stereo not given) gave NIH3T3 tox -30.9% and HEK cytotox inconclusive.
`C[C@@H]1C(=O)O[C@H]2[C@H]1CC[C@@]1(C)Cc3sc(Nc4cccnc4)nc3[C@@H](C)[C@H]21` gave NIH3T3 tox -22.1%[174 µM], HEK cytotox -5.3%[172 µM], FLuc inh-1 0.794µM*, GPT2 inhibitor -7.5%[88.5 µM], hNpr1 antagonist 15.8µM*, FLuc SDR no ATP 1.01µM*, FLuc SDR ATP inconclusive and FLuc inh-2 0.453µM*.
Screening COc1ccccc1C(=O)Nc1onc2c1CCCC2 returned FLuc SDR no ATP 13.7%, FLuc SDR ATP inconclusive and FLuc inh-2 9.89µM*.
For O=C1NCc2ccccc2CC12CCN(Cc1c[nH]c3ccccc13)C2 (stereo not given) the results were NIH3T3 tox -25.8%, HEK cytotox inconclusive and GPT2 inhibitor inactive.
For O=C1c2cnc(-c3ccccc3)nc2OCCN1Cc1ccccc1 the results were NIH3T3 tox inconclusive, HEK cytotox inconclusive, FLuc inh-1 11.2µM*, GPT2 inhibitor 1.2%[88.5 µM], hNpr1 antagonist -10.9%[70.6 µM], FLuc SDR no ATP 14.7%[49.3 µM], FLuc SDR ATP 9.8%[49.3 µM] and FLuc inh-2 -19.8%[49.3 µM].
CCCN(CC1CCOC1)C(=O)Nc1ccc(C)c(Cl)c1 (stereo not given) was read as NIH3T3 tox -15.6%, HEK cytotox -16.8%, FLuc inh-1 inactive, GPT2 inhibitor 2.2% and hNpr1 antagonist -0.6%.
For COC(=O)NC1CCN(Cc2cccc(-c3cccs3)c2)CC1 the results were NIH3T3 tox inconclusive, HEK cytotox inconclusive and GPT2 inhibitor 1.2%[88.5 µM].
Cc1ccsc1C(=O)N1CCCn2cc(-c3ccccc3)nc21 was read as NIH3T3 tox inactive, HEK cytotox inconclusive, FLuc inh-1 inactive, GPT2 inhibitor inactive and hNpr1 antagonist -1.7%.
O=C(Nc1cc(Cl)cc(Cl)c1)c1ccn2nccc2c1 was read as NIH3T3 tox inconclusive, HEK cytotox -37.4%[172 µM], FLuc inh-1 14.1µM*, GPT2 inhibitor inactive, hNpr1 antagonist -23.8%[70.6 µM], FLuc SDR no ATP 24.1%[49.3 µM], FLuc SDR ATP 17.1%[49.3 µM] and FLuc inh-2 inconclusive.
COc1cccc(-c2noc(Nc3ccc4c(c3)OCO4)n2)c1 was read as NIH3T3 tox inconclusive, HEK cytotox inconclusive, FLuc inh-1 2µM*, GPT2 inhibitor inactive, hNpr1 antagonist inconclusive, FLuc SDR no ATP 29.3%, FLuc SDR ATP inconclusive and FLuc inh-2 6.24µM*.
COCCOC1CCOC2(CCN(C(=O)Cc3ccccc3)CC2)C1 (stereo not given) was read as NIH3T3 tox inactive, HEK cytotox -4.3%, FLuc inh-1 inactive, GPT2 inhibitor inactive and hNpr1 antagonist 0.0%.
Screening Cc1cccc(NC(=O)Cn2c(N3CCN(c4ccccc4)CC3)nc(C)cc2=O)c1 returned NIH3T3 tox inconclusive, HEK cytotox inconclusive, FLuc inh-1 inactive, GPT2 inhibitor -3.9% and hNpr1 antagonist 6.3%.

Source: PubChem BioAssay (National Center for Advancing Translational Sciences (NCATS))
